Hit rate of the full screen: of about 67,000 compounds, about 300 (0.45%) showed an effect of 50% or more. For the sample, strong results were picked, then their nearest neighbours and some compounds at random.

Polyketide synthase Pks13 (Mycobacterium tuberculosis (strain ATCC 25618 / H37Rv)), sequence (I6X8D2 whole entry): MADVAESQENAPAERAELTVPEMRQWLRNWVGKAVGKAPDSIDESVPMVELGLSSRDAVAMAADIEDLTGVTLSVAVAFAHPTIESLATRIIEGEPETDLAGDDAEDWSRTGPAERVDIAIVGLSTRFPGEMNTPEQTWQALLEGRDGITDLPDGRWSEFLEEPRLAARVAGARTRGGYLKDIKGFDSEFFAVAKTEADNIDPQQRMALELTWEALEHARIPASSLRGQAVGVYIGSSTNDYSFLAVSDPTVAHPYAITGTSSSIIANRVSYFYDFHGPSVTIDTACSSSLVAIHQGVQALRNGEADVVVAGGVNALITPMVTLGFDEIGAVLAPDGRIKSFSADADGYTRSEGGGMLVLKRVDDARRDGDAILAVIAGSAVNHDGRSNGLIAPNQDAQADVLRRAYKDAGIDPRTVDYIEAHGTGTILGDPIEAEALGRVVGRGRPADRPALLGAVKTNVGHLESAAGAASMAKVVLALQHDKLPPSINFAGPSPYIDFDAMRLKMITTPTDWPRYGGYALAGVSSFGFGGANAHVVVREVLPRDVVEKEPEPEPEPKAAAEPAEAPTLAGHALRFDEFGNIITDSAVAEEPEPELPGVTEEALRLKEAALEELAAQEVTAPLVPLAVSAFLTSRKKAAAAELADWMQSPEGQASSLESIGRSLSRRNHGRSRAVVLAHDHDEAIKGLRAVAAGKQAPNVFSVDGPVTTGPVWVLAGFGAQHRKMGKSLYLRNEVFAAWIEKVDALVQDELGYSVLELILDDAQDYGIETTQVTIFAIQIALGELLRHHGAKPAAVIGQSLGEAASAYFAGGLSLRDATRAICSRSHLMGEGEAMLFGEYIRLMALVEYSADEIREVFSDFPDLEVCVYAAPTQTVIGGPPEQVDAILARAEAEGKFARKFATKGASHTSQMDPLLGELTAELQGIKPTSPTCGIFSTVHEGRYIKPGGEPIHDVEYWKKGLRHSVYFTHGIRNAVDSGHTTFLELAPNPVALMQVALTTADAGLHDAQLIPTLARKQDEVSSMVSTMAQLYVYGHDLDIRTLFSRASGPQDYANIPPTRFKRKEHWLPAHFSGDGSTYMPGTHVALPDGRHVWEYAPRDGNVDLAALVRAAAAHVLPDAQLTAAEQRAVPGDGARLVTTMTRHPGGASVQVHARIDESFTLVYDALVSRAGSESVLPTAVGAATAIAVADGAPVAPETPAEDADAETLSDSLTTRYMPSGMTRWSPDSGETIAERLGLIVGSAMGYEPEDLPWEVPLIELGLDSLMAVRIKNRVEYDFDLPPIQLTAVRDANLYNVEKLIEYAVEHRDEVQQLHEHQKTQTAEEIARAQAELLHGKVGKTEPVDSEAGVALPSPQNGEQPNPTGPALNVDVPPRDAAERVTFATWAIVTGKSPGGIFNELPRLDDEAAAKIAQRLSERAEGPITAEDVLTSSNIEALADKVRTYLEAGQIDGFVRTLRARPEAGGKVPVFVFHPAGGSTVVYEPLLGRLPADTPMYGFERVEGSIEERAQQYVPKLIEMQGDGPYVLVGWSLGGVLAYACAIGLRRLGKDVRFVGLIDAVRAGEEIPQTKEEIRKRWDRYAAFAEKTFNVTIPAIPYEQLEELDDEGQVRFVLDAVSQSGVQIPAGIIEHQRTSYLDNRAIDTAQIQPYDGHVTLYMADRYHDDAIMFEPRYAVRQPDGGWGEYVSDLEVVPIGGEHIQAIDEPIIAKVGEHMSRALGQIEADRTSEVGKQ

This assay addresses Polyketide synthase Pks13 (Mycobacterium tuberculosis (strain ATCC 25618 / H37Rv)) (UniProt I6X8D2). Put plainly: Mycobacterium tuberculosis Polyketide synthase 13 Thioesterase (PKS13). Format: functional. Further details: scale not given: in the data most compounds retested in dose-response had high values. The note with it: 30 µM.
In the case of `Cc1cccc(CN2CC[C@H]3OCC[C@@]3(C(=O)N3CCCO3)C2)n1`, the Percent Effect is 8.33%.
As for `O=C1[C@H]2CC[C@H](CN(c3ncnc4ccsc34)C2)N1CC1CC1`, the Percent Effect was 90.8%.
The value for `Cc1ccoc1C(=O)N1C[C@@H]2COC[C@]2(CNS(C)(=O)=O)C1` was -15.4%; that for `CN1CCN(C(=O)[C@H]2C[C@H]3[C@H](CCN3Cc3nccs3)O2)CC1` was -17.5%.
Next, `c1cc(CN2CC[C@@H]3CN(c4cnccn4)C[C@@H]3C2)ccn1`: -15.9%; `CC1=N[C@@]2(CC[C@@H]3CN(S(=O)(=O)C4CC4)C[C@@H]32)C(=O)N1CC(C)C`: -51.1%.
Next, `CCOC1CC2(CCN(C(=O)Cc3ccccn3)CC2)C1`: 58.6%.
For the compound `CS(=O)(=O)c1ccc(-c2nc(C(=O)N3CCCC3)n3ccccc23)cc1`, the Percent Effect amounted to 74.1%.
The value for `COCCNC(=O)c1cc(-c2cc[nH]n2)n2ccccc12` was 47.6%.
As for `O=C(O)Cn1nc(C2CC2)c2c(-c3cccs3)ccnc21`, the Percent Effect is 46.3%.
Next, `Cc1ccnn1-c1ccc(C(=O)N2CCN(c3cnccn3)CC2)cc1`: 1.07%; `Cn1nc(-c2ccccc2)cc1[C@H]1CN2CC[C@H]1C[C@@H]2CNS(C)(=O)=O`: -32.5%; `CCC1=N[C@@]2(CC[C@@H]3CN(C(=O)Nc4ccccc4)C[C@@H]32)C(=O)N1C`: 7.9%.
Next, `Cn1cc(NC(=O)c2ccccn2)cc(Cl)c1=O`: -33.4%; `Cn1cnc(-c2nc(C(=O)NCCN3CCOCC3)c3ccccn23)c1`: 141%.
The value for `Cc1nc(C)n(C2CCCN(C(=O)c3cc4ccccc4n3C)C2)n1` (stereo unspecified) was -20.9%; that for `CC(O)CN1CCC(CNCc2cccc(C(=O)N(C)C)c2)CC1` (stereo unspecified) was -0.155%.
With `CCC1=N[C@@]2(CC[C@@H]3CN(S(=O)(=O)CC)C[C@@H]32)C(=O)N1CCOC`, the Percent Effect is -31.3%.
For the compound `CC[C@H](C)[C@H](N)C(=O)Nc1nc(-c2cnc(N(C)C)nc2)cs1`, the Percent Effect amounted to 146%.
The value for `Cc1cccc(CN2C[C@@H](NC(=O)C3CCC3)[C@H]3COC[C@H]32)n1` was -33.3%.
The value for `Cc1nc(CN2C[C@H]3C[C@H](C(=O)NCC4CC4)N(C)[C@H]3C2)cs1` was 16.8%; that for `Cc1cnn(CC2CCCN2Cc2cc(=O)n3ccccc3n2)c1` (stereo unspecified) was 2.94%; that for `CC(=O)N1C[C@@H](c2ccsc2)[C@@H]2CN(CC3CCCCC3)CC[C@@H]21` was 18%.
Next, `COc1ccc2nc(C3CC3)cc(C(=O)NCCc3nnc[nH]3)c2c1`: -11.9%.
As for `COc1ncccc1CN1C[C@@H]2COC[C@]2(CNS(C)(=O)=O)C1`, the Percent Effect is 1.01%.
The value for `CC(=O)c1ccc(Nc2nc(N)nc3c2nc(C)n3C)cc1` was 2.22%; that for `CN(C)C(=O)[C@]12CCCN(CC3CC3)C[C@H]1CN(c1ccccn1)C2` was -21.7%.
Next, `CC(C)CN1C(=O)CO[C@@H]2CN(C(=O)NC(C)C)C[C@H]21`: -42.5%; `CC(C)(C)C(=O)N1CCC(n2nc(-c3ccco3)ccc2=O)CC1`: 125%.
Turning to `COc1cc(N2C[C@@H]3COC[C@]3(COCc3cccc(C)n3)C2)ncn1`, the Percent Effect was -18.9%.
In the case of `COc1ccc(C(=O)N2CC[C@@H]3[C@H](CC2)N(C)CCS3(=O)=O)cc1`, the Percent Effect came to -17.1%.
For the compound `CNc1ncc(CN(C)C(=O)c2cccc(-n3cccn3)c2)cn1`, the Percent Effect is -5.61%.
Next, `N#Cc1cnn(-c2ccc(C(=O)N(C3CCCCC3)C3CC3)cc2)c1N`: -18%.
Next, `Cc1cc(NC(=O)CN2CCC(N3CCNC3=O)CC2)on1`: -25.3%; `CNC(=O)[C@H]1C[C@@H]2CCN(CCc3ccccc3)C[C@@H]2O1`: -653%; `Cc1c(C(=O)N2CCS(=O)(=O)CC2)nnn1-c1ccc2ncccc2c1`: -29.1%.
The value for `COc1ccccc1CN1C(=O)O[C@@H]2CN(c3ccccn3)C[C@@H]21` was 4.73%.
For the compound `CC(=O)N1CC[C@H]2N(C)CC[C@@]2(C(=O)Nc2cccnc2)CC1`, the Percent Effect was -11.6%.
Next, `Cc1ccc(CN2CC[C@H]3O[C@@H](C(=O)N4CCCO4)CC[C@H]32)s1`: -20.3%; `Cn1ccnc1CN1CCN(Cc2ccncc2)[C@@H]2CS(=O)(=O)C[C@@H]21`: -14%.
The value for `CC(C)C(=O)N1CCN(C(=O)c2cscn2)[C@H]2CS(=O)(=O)C[C@H]21` was -12.2%; that for `c1ccc2c(c1)CN(c1ncnc3sc4c(c13)CCNC4)CCO2` was 63%; that for `Cn1cc(CN2C[C@H]3CCN(C(=O)c4cscn4)C[C@H]3C2)cn1` was -3.8%.
The value for `CCOc1ccc(NS(=O)(=O)c2cc(C)c(C(=O)O)s2)c(C)c1` was -32.6%; that for `N#Cc1nccnc1N1CCC(CSc2ccccc2)C1` (stereo unspecified) was 53.9%.
As to `CCc1nnc(CN2CCOC(Cn3cc(C)cn3)C2)o1` (stereo unspecified), the Percent Effect worked out at 52.7%.
With `Cc1ccc(CN2CC[C@@]3(O)CCN(S(=O)(=O)N(C)C)C[C@H]3C2)cc1C`, the Percent Effect is -28.6%.
The value for `CN(C)C(=O)c1nc(-c2ccc(S(C)(=O)=O)cc2)c2ccccn12` was 48.7%; that for `CC(NC(=O)Nc1cccnc1N1CCCC1)c1nncn1C` (stereo unspecified) was 56%; that for `Cc1cc2c(N)nc(=O)n(CC(=O)Nc3cccc(Cl)c3)c2s1` was 11.9%.
The value for `N#Cc1cccnc1N1CCCC(CO)(Cc2ccc(F)cc2)C1` (stereo unspecified) was -5.66%.
The value for `CN(C)C(=O)C1CCN(c2cncc(-n3cccn3)n2)CC1` was 9.49%; that for `CC(C)c1cc(NC(=O)CN2CCC(N3CCNC3=O)CC2)on1` was 0.26%.
For the compound `COCCCN1C(=O)CC[C@H]2CN(Cc3cc4ccccc4o3)CC[C@H]21`, the Percent Effect was -4.88%.
Next, `Cc1noc([C@H]2C[C@H]3CN(C(=O)Cc4ccsc4)CC[C@H]3O2)n1`: -10.9%; `CCc1nnc(Nc2cccc(C3CCN(C(=O)CNC)CC3)n2)s1`: -24.5%.
Turning to `Cc1cccc(-n2nnnc2C(C)(C)Nc2ccccc2C)c1`, the Percent Effect is 71.2%.
Next, `CN(C)S(=O)(=O)N1C[C@@H]2CC[C@H](C1)N(C/C=C/c1ccc(F)cc1)C2`: -0.937%.
Take `O=C(O)[C@]12CCCN(Cc3nccs3)[C@@H]1CCN(c1cnccn1)C2`: the Percent Effect was -14.4%.
For the compound `CS(=O)(=O)NCc1cc(-c2cc(F)cc(F)c2)nc(N2CCOCC2)n1`, the Percent Effect worked out at 22.5%.
As to `O=C(N[C@@H]1CN(Cc2ccccn2)[C@@H]2COC[C@@H]21)C1CCC1`, the Percent Effect was -11.8%.
Next, `COCCc1noc(-c2cn(Cc3ccccc3C)nn2)n1`: -13.8%.
The value for `CCOC[C@]12COC[C@H]1CN(Cc1ccc(F)c(F)c1)C2` was -14.9%; that for `COc1ccc(CCC(C)Nc2cccc(SC)c2)cc1` (stereo unspecified) was 65.2%.
Regarding `CC(O)CN1CCC(CNCc2ccc(C(N)=O)cc2)CC1` (stereo unspecified), the Percent Effect is -12.3%.
The value for `CNC(=O)N1CC[C@@H]2CN(Cc3cccc(OC)c3)S(=O)(=O)[C@@H]2CC1` was -16.2%.
The value for `COc1ncccc1C(=O)N1CC[C@H]2C[C@@H](C)O[C@@H]2C1` was -30.1%.
As to `CC(C)N1Cc2cccc(NCC(=O)N(C)C3CCCCC3)c2C1`, the Percent Effect stood at 81.9%.
The value for `CCCn1ncc(C(=O)N2CCCC(OCc3ccccn3)C2)c1C` (stereo unspecified) was -15.6%; that for `CN(C)C(=O)N1C[C@@H]2CC[C@H](C1)N(C(=O)CCCn1cncn1)C2` was -5.92%.
The value for `O=C1CC(NCc2cnc(-c3cccs3)nc2)CN1c1ccccc1` (stereo unspecified) was -18.1%; that for `Cn1cccc1C(=O)N1C[C@H]2CC[C@@H]1CN(Cc1cscn1)C2` was -21.5%; that for `CN(C)c1ccc(-c2nnc([C@H]3CCN(C4CCCCC4)C3)o2)cc1` was 58.9%.
Next, `COc1cccc(-c2cc(NCCO)nc3[nH]ccc23)n1`: 7.17%.
Regarding `Fc1cccc(CN2C[C@@H]3COC[C@]3(COCc3ccncc3)C2)c1`, the Percent Effect is 0.554%.
Next, `CCN(CC)c1nc2sc(C(=O)NC(C)(C)C(=O)OC)cc2s1`: 39.6%; `CCN(CC)C(=O)c1cc(C2CCCN2C)ccn1` (stereo unspecified): 88.5%.
As to `CCCSCC(=O)N1C[C@H]2CC[C@@H]1CN(c1ncccn1)C2`, the Percent Effect was -17%.
Next, `CCOCCCNC(=O)c1cn(C(C)(C)C)c2ncccc12`: 60.2%; `O=C(c1cccs1)N1C[C@@H]2OCCN(CC3CCCO3)[C@@H]2C1` (stereo partly specified): 8.57%.
The value for `CC(=O)c1cc(CN2C[C@H]3CC[C@@H]2CN(S(=O)(=O)N(C)C)C3)cs1` was -12.2%.
As to `Cn1ccc(C(=O)N2CCN(c3ncccn3)CC2)cc1=O`, the Percent Effect is 11.1%.
Next, `CCCN1CCN(C(=O)c2ccc3ccccc3n2)[C@H]2CS(=O)(=O)C[C@H]21`: 11.6%; `COc1ccc(-c2cc(C[C@@H]3C[C@H](N(C)C)C3(C)C)no2)cc1`: 53.8%.
Next, `Cc1ccoc1C(=O)N1C[C@@H]2[C@@H](C1)OCC(=O)N2Cc1cccnc1`: -9.46%; `O=C(CC1CC1)N[C@@H]1CN(Cc2nccs2)C[C@@H]2CCCO[C@@H]21`: -33.5%; `CC(=O)N1CC[C@H]2OCC[C@@]2(C(=O)NCCc2ccccn2)C1`: -18.1%.
The value for `O=C(Nc1nc2c(s1)CN(S(=O)(=O)C1CC1)CC2)c1cccc(Cl)c1` was 75.5%; that for `CCCc1ccc(CN2C[C@H]3C(=O)N(CC4CC4)C[C@@]3(C(=O)O)C2)o1` was -6.91%; that for `C1CC(N2C[C@@H]3COC[C@]3(COCC3CCOCC3)C2)C1` was -9.77%.
`CC(C)NC(=O)[C@@H]1CN(C(=O)C2CC2)C[C@]12Cc1ccccc1C(=O)N2`: the Percent Effect stood at 52.6%.
Next, `COCCN1CC[C@H]2CN(c3cc(OC)ncn3)C[C@@H]2C1=O`: 25.2%.
The value for `O=C(c1ccnnc1)N1C[C@H]2CCC[C@@H](OCc3cccnc3)[C@@H]2C1` was 8.09%.
As to `Cc1cc(C)n(-c2nc(C(=O)NCCS(=O)(=O)N3CCCCC3)cs2)n1`, the Percent Effect came out at 16%.
The value for `Cc1noc(C)c1CN1C(=O)[C@H]2CC[C@@H]1CN(Cc1cscn1)C2` was 7.07%; that for `CCS(=O)(=O)N1C[C@@H]2CN(Cc3ccco3)CCO[C@@H]2C1` was -0.26%.
For the compound `Cc1cc(C2CCCCN2C(=O)c2ccsc2)nc2nccn12` (stereo unspecified), the Percent Effect turned out to be 84.3%.
With `Cn1ncc2c1C(COCC1CC1)CN(Cc1cccnc1)C2` (stereo unspecified), the Percent Effect is -43.6%.
Next, `COCCCN1C(=O)CC[C@H]2CN(Cc3ccc4occc4c3)CC[C@H]21`: -8.86%.
On to `Cc1nn(C)c(C)c1-c1cc(-c2cc(CC(=O)O)cs2)nc(N)c1C#N`, for which the Percent Effect is 47.9%.
Regarding `COCCN1CCO[C@@H]2CN(Cc3ccc(C)s3)C[C@@H]2C1`, the Percent Effect is -27.7%.
On to `CC(C)=CCN1CCN(C(=O)COc2ccccc2)[C@H]2CS(=O)(=O)C[C@H]21`, for which the Percent Effect is -8.58%.
Next, `O=C(O)C1c2nc[nH]c2CCN1Cc1ccccc1-c1ccccc1` (stereo unspecified): 62.3%; `CN1CCCC[C@@H]2[C@H]1[C@@H](c1ccccc1)CCN2C(=O)c1ccncc1`: 37.2%; `O=C1CO[C@H]2CN(C3CCOCC3)C[C@H]2N1Cc1ccc(F)cc1`: 18.6%.
The value for `CO[C@H]1CCN(S(=O)(=O)N(C)C)[C@@H]2CN(Cc3cccnc3)C[C@H]12` was 12.3%; that for `CCn1cc(-c2cc(C(F)F)n3nc(CC(=O)O)nc3n2)cn1` was 62.5%.
In the case of `CN(C)C[C@H]1OC[C@@H]2CCN(C(=O)c3ccc[nH]3)C[C@@H]21`, the Percent Effect was 11.4%.
The value for `Cc1nc(COC[C@@]23CCC[C@@H]2CN(CC2CCOCC2)C3)cs1` was -23.1%; that for `CC(C)(C)c1nc(CN2CCc3onc(-c4cccc(F)c4)c3C2)no1` was -16.5%.
For the compound `Cc1cc(C)cc(CN2C[C@@H]3OCCN(S(=O)(=O)N(C)C)[C@@H]3C2)c1`, the Percent Effect is -14.4%.

These data come from ChEMBL document CHEMBL3988442, “University of Dundee, Small-Polar-MMV Screening Library” (2021).
